Assay [1] addresses Aryl hydrocarbon receptor (Homo sapiens) (UniProt P35869). Kind of assay: qHTS assay to identify small molecule that activate the aryl hydrocarbon receptor (AhR) signaling pathway (AID 743085). Further: nearly all actives have a fitted effect of over 15% in size. Further: potency means the concentration at half of the fitted maximal effect.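 On activation: HG2L7.5c1 human HepG2 liver cells with stably integrated DRE-driven firefly reporter; series mostly up to about 70 µM.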 The method, boiled down:
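Luminescence (ONE-Glo) from a dioxin-responsive-element luciferase reporter in HG2L7.5c1 HepG2 cells after 24 hr compound exposure at 37C; viability measured by CellTiter-Fluor fluorescence beforehand.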

Assay [2] in a line: qHTS assay to identify small molecule that activate the aryl hydrocarbon receptor (AhR) signaling pathway - cell viability counter screen (AID 743086).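 Further: HepG2 liver cells carrying the AhR DRE luciferase reporter; series mostly up to about 70 µM; nearly all actives have a fitted effect of over 45% in size.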 The method, boiled down:
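HepG2-AhR-luc (HG2L7.5c1) cells, 4000/well, were preincubated 5 h at 37C, exposed to compound in qHTS format for 24 hr at 37C, then given CellTiter-Fluor for 30 min; viability was read as fluorescence in the reporter wells.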
(qHTS replaces the single test concentration by a dilution series.)

Assay [3] deals with Peroxisome proliferator-activated receptor gamma (Homo sapiens) (UniProt P37231). Briefly: qHTS assay to identify small molecule antagonists of the peroxisome proliferator-activated receptor gamma (PPARg) signaling pathway (AID 743191; calls by dose curve; further: series mostly up to about 63 µM; nearly all actives have a fitted effect of over 30% in size). Put shortly: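 GeneBLAzer PPARg UAS-bla HEK293H cells carrying a UAS-driven beta-lactamase reporter were plated at 3000 cells/well, preincubated 5 h at 37C, then given compound for 17 h at 37C; LiveBLAzer B/G FRET substrate was read after 1 h at room temperature.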

A short description of assay [4]: qHTS assay to identify small molecule antagonists of the peroxisome proliferator-activated receptor gamma (PPARg) signaling pathway - cell viability counter screen (AID 743194). Further: nearly all actives have a fitted effect of over 55% in size. The method, boiled down: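 PPARg-UAS-bla HEK293H cells were plated, rested 5 h at 37 C, then treated with compounds plus rosiglitazone (50 nM final) for 17 h at 37 C; viability was then read by CellTiter-Glo luminescence after 30 min at room temperature.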

Assay [5] is described as follows: qHTS assay for small molecule agonists of the antioxidant response element (ARE) signaling pathway - cell viability counter screen (AID 743203; calls by dose curve; further: nearly all actives have a fitted effect of over 55% in size). Put shortly: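 Seeded at 2,000 cells/well, ARE-bla HepG2 cells were incubated 5 hrs before compound addition. After 16 hrs of treatment at 37C with 5% CO2, CellTiter-Glo reagent was added and luminescence read 30 min later.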

A short description of assay [6]: qHTS assay for small molecule activators of the heat shock response signaling pathway (AID 743210; active means well fitted activation curve with a large enough effect in the signal ratio in the repeat runs, with a control signal flat, not every such curve was filed as active; the % refers to the signal ratio; further: series mostly up to about 63 µM). Put shortly:
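HSE-bla HeLa cells (beta-lactamase reporter under heat shock response elements) were exposed to compounds for 5 h at 37 C, then loaded with LiveBLAzer B/G FRET substrate for 2.5 h at room temperature before fluorescence reading.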

Assay [7] can be described thus: qHTS assay to identify small molecule agonists of the peroxisome proliferator-activated receptor delta (PPARd) signaling pathway - cell viability counter screen (AID 743211). Further: nearly all actives have a fitted effect of over 55% in size. Put shortly:
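Viability was measured as CellTiter-Glo luminescence (30 min, room temperature) in the same wells as the beta-lactamase readout. GeneBLAzer PPARd UAS-bla HEK293H cells received compound after 5 h plating and were incubated 17 h at 37 C.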

Assay [8] can be described thus: qHTS assay for small molecule activators of the heat shock response signaling pathway - cell viability counter screen (AID 743209). Further: nearly all actives have a fitted effect of over 50% in size. The method, boiled down: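 First, HSE-bla HeLa cells were seeded at 1500 cells/well and kept overnight at 37 C. Next, compounds were pinned in and incubated 5 h. After the FRET substrate step, CellTiter-Glo was added and luminescence read 30 min later.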

The nature of assay [9]: qHTS assay for small molecule agonists of the antioxidant response element (ARE) signaling pathway (AID 743202; active means well fitted activation curve with a large enough effect in the signal ratio in the repeat runs, not every such curve was filed as active; the % refers to the signal ratio). Put shortly:
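Read-out: LiveBLAzer B/G FRET substrate fluorescence after 2 h at room temperature, following 16 h compound treatment at 37 C of HepG2 cells carrying an ARE-driven beta-lactamase reporter.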

For assay [10], the target named is Peroxisome proliferator-activated receptor gamma (Homo sapiens) (UniProt P37231). Kind of assay: qHTS assay to identify small molecule agonists of the peroxisome proliferator-activated receptor gamma (PPARg) signaling pathway (AID 743094; active means well fitted activation curve with a large enough effect in the signal ratio in the repeat runs, not every such curve was filed as active; the % refers to the signal ratio). Put shortly: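 Quantitative HTS agonist mode: stable HEK293H line with UAS-beta-lactamase reporter under PPARg control, 17 h compound exposure at 37C, fluorescence after 1 h FRET substrate loading at room temperature.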

Records with an inconclusive call do not appear. Unmarked numbers belong to inactive results. Calls of active or inactive are those of the source. Unless noted, the call rests on the fitted dose curve; in most records, active means well fitted curve in the direction sought with a large enough effect in the repeat runs; inconclusive means weak or mixed curves; inactive means no such curve, though single readings can be large; an effect the other way counts as inactive or inconclusive.
On the % scale 0 is the no-effect control and ±100 the full control effect.

Aryl hydrocarbon receptor (Homo sapiens), sequence (P35869 whole entry, looked up): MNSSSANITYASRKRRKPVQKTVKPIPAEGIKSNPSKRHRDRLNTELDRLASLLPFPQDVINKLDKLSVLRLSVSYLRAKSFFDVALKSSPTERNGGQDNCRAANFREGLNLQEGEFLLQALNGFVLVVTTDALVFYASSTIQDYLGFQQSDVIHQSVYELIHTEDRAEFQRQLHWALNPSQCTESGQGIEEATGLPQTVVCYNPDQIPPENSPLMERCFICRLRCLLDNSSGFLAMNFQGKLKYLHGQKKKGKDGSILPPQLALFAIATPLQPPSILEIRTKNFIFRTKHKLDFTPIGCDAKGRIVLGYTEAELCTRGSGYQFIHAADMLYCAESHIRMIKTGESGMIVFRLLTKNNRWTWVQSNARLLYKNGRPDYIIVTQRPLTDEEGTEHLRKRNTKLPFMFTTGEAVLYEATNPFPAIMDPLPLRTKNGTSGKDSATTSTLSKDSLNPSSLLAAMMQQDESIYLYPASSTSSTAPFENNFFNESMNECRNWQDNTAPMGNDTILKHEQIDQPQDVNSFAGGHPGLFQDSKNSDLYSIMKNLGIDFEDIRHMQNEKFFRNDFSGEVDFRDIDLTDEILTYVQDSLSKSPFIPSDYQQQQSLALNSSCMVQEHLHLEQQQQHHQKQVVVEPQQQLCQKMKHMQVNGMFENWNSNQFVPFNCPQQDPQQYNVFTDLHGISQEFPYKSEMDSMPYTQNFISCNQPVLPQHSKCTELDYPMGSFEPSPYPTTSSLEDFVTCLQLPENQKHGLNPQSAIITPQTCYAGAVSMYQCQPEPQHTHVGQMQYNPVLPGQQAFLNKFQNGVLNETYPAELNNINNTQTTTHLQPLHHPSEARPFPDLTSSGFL
Peroxisome proliferator-activated receptor gamma (Homo sapiens), sequence (P37231 whole entry, looked up): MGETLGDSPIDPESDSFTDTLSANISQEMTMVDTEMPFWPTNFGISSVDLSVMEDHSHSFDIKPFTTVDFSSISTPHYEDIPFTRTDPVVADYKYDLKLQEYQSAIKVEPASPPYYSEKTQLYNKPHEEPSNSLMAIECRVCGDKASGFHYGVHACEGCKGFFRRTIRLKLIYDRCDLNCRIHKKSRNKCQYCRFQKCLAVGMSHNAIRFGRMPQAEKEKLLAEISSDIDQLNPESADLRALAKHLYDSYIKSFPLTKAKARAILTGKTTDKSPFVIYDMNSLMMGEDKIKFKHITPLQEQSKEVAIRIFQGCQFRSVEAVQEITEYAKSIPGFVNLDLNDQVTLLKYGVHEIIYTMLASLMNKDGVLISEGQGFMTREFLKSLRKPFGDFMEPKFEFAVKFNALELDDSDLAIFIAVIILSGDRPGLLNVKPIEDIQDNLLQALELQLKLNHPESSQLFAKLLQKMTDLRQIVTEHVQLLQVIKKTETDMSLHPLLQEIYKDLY

Take `C=CC(=O)OCC[N+](C)(C)C`: the Potency result in [1] was “inactive”. Besides, the outcome in assay [2], in [3], in assay [4], in [5], in assay [6] and in assay [7] was inactive.

For `CCN1CCN(C(=O)N[C@@H](C(=O)N[C@@H]2C(=O)N3[C@@H]2SC(C)(C)[C@H]3C(=O)O)c2ccccc2)C(=O)C1=O`, the Potency entry in assay [1] and in assay [8] was “inactive” each time. The compound was called inactive in assay [2], in assay [3], in assay [4], in assay [5], in assay [6] and in assay [7].

On to `CN1CCN(C(=O)C2CCCCC2)CC1`, for which the Potency result in assay [1] and in assay [9] was “inactive” each time. The outcome in [2], in assay [3], in assay [4], in assay [5], in assay [6] and in assay [7] was inactive.

As for `C/C=C(\C)C=O`, the Potency result in assay [1] and in assay [8] was “inactive” in each case. Besides, the compound was classed as inactive in assay [2], in [3], in [4], in assay [5], in assay [6] and in assay [7].

In the case of `COc1cc2nc(N3CCN(C(=O)C4CCCO4)CC3)nc(N)c2cc1OC` (stereo unspecified), the Potency result in assay [1], in [9] and in [8] was “inactive” in each case. Besides, the outcome in assay [10], in assay [3], in assay [4], in assay [5], in [6] and in [7] was inactive.

For `Clc1cc(Cl)c(Cl)c(Cl)c1Cl`, in assay [1], the Potency entry was “inactive”. For the same compound, the outcome in [2], in assay [4], in assay [5], in [6] and in assay [7] was inactive.

Consider `C=CCN(CC=C)CC=C`, for which the Potency result in assay [1] and in assay [8] was “inactive” each time. The compound was classed as inactive in assay [2], in [4], in assay [5], in [6] and in assay [7].

On to `CC(=O)OC1CCC(C(C)(C)C)CC1` (stereo unspecified), for which the Potency result in assay [1] and in assay [9] was “inactive” each time. Moreover, the compound was classed as inactive in assay [2], in assay [4], in [5] and in [6].

With `CNCCc1ccccn1`, the Potency entry in assay [1] and in assay [8] was “inactive” throughout. Also, the call in [2], in assay [4], in [5] and in assay [6] was inactive.

Regarding `CCOC(=O)COc1ccc2c(C)c(CCN(CC)CC)c(=O)oc2c1Cl`, the Potency result in assay [1] and in [9] was “inactive” in each case. Moreover, the result in assay [2], in assay [3], in assay [4], in assay [5] and in assay [7] was inactive.

As for `CCCCCCCCS(=O)(=O)O`, the Potency entry in [1], in assay [9] and in assay [8] was “inactive” throughout. Further, the call in assay [2], in [4], in assay [5], in assay [6] and in assay [7] was inactive.

As for `CCCCCCC(=O)c1ccccc1`, the Potency result in assay [1] and in assay [8] was “inactive” each time. Also, the call in assay [2], in assay [3], in assay [4], in assay [5], in assay [6] and in assay [7] was inactive.

Regarding `CC(C)CC(O)Cc1ccccc1` (stereo unspecified), the Potency result in assay [1] and in [9] was “inactive” each time. For the same compound, the compound was classed as inactive in [2], in assay [3], in assay [4], in assay [5] and in assay [6].

In the case of `C[C@H]1COc2c(C3(N)CC3)c(F)cc3c(=O)c(C(=O)O)cn1c23`, the Potency entry in [1], in assay [9] and in [8] was “inactive” each time. The call in assay [10], in [3], in assay [4], in assay [5], in assay [6] and in assay [7] was inactive.

On to `CC(C)=CCC/C(C)=C\C#N`, for which the Potency result in [1] was “inactive”. The call in assay [2], in assay [3], in [4], in assay [5], in assay [6] and in assay [7] was inactive.

As to `c1cc2ccc3ccc4ccc5cccc6c(c1)c2c3c4c56`, in assay [1], the activation is 0.485% [at 3.79 µM]. The viability change, negative = cytotoxic in assay [2] is 13.2% [at 3.79 µM]; in [5], 6.8% [at 3.74 µM]. Moreover, the results for the activity change, negative = cytotoxicity in [4], in assay [8] and in [7] were 27.2% [at 2.7 µM], 1.58% [at 2.7 µM] and -28.1% [at 2.7 µM], respectively.

For the compound `CC(C)(Sc1cc(C(C)(C)C)c(O)c(C(C)(C)C)c1)Sc1cc(C(C)(C)C)c(O)c(C(C)(C)C)c1`, the Potency result in assay [1] and in assay [9] was “inactive” in each case. Moreover, the call in [2], in assay [3], in assay [4], in assay [5], in assay [6] and in assay [7] was inactive.

With `CCCCCCCCCCCC(C)=O`, the Potency result in assay [1], in assay [9] and in assay [8] was “inactive” in each case. The call in assay [10], in [3], in [4], in assay [5], in assay [6] and in assay [7] was inactive.

On to `COC(=O)c1ccccc1Cl`, for which the Potency entry in assay [1] is “inactive”. The call in [2], in assay [3], in [4], in assay [5], in assay [6] and in assay [7] was inactive.

Turning to `C=CCCCCCCCCCCCCCC`, the Potency entry in assay [1] and in [8] was “inactive” in each case. Besides, the compound was classed as inactive in [2], in assay [3], in assay [4], in assay [5], in assay [6] and in assay [7].

As to `CC(=O)c1ccc2ccc3ccccc3c2c1`, the Potency in assay [1] is 60.8 µM (active). The compound was called inactive in assay [2], in assay [3] and in assay [5]. Moreover, the Potency result in [9] and in [8] was “inactive” each time.

`CCOC(=O)CC(C(C)=O)C(C)=O`: the Potency result in assay [1] and in assay [9] was “inactive” in each case. Further, the compound was classed as inactive in [2], in [3], in [4], in assay [5], in assay [6] and in [7].

As to `CCCCN1C(=O)c2ccccc2C1=O`, the Potency result in [1], in assay [9] and in [8] was “inactive” in each case. Moreover, the result in [2], in assay [4], in assay [5] and in assay [6] was inactive.

Consider `N#CC1(N)CCCCC1`, for which the Potency entry in [1], in [9] and in assay [8] was “inactive” throughout. Besides, the result in [10], in assay [3], in [4], in [5], in [6] and in assay [7] was inactive.

`C[C@@H]1CC[C@@]2(OC1)O[C@H]1C[C@H]3[C@@H]4CC[C@H]5C[C@@H](O)CC[C@]5(C)[C@H]4CC(=O)[C@]3(C)[C@H]1[C@@H]2C`: the Potency entry in [1] is “inactive”. Moreover, the compound was called inactive in assay [2]. Besides, the activity change, negative = cytotoxicity is 10.8% [at 5.95 µM] in [4] and 11.4% [at 5.95 µM] in [8]. For the same compound, the values for the activation in assay [9] and in [6] were 5.01% [at 8.36 µM] and 0.0014% [at 5.95 µM], respectively. The viability change, negative = cytotoxic in [5] was 3.19% [at 8.36 µM].

Values taken from PubChem BioAssay (Tox21).
